# Results reported in the supplement of paper PMC12645437, “Orthogonal IMiD-Degron Pairs Induce Selective Protein Degradation in Cells” (ACS Chemical Biology, 2025).
# Whole data set: some 8,300 sequences, median “log2 fold change of degron read counts, EGFP-low vs EGFP+ sorted cells (limma voom), compound-induced degradation” near -1.1, cut for the highest 2% near 3.2. The list comes from a sample in which the highest values are over-represented; it also holds similar and randomly drawn sequences.
# T1: CRBN, Q96SW2
# T1 chain: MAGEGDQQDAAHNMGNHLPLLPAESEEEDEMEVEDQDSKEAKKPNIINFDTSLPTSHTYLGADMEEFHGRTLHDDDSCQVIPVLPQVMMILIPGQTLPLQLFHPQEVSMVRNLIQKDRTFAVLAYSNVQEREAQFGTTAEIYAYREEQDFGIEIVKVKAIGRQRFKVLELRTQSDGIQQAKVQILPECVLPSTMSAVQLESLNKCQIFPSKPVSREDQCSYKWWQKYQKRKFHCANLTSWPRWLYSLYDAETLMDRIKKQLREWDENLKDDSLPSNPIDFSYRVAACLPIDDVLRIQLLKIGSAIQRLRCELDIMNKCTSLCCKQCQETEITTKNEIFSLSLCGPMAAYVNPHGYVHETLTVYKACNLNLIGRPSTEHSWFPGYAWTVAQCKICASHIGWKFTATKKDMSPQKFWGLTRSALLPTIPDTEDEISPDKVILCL
# Molecular target: T1, CRBN, Q96SW2
# Experiment: log2 fold change of degron read counts, EGFP-low vs EGFP+ sorted cells (limma voom), compound-induced degradation; higher = more compound-induced degradation of the degron-EGFP fusion; degrons are variants of IKZF1/3 zinc finger 2; compound dose not given here
# Details: Jurkat, 18 h
# Method: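 Pooled library of 8380 IKZF3 ZF2 degron mutants (positions 146-167 varied within the IKZF3 130-189 degron; only the varied core is printed, flanks not printed) fused to EGFP with IRES-mCherry, lentivirally expressed in Jurkat cells. mCherry+ cells were treated with one IMiD compound for 18 h (dose not stated) and FACS-sorted into EGFP-low and EGFP+ populations. Degron sequences were counted by NGS, and log2FC (EGFP-low vs EGFP+) was estimated by limma voom over 3 biological replicates.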
# [1] = compound: compound 19 (5-tert-butyl-thalidomide)
# [2] = compound: compound 22 (5-morpholino-thalidomide)
# [3] = compound: compound 33 (diphenyl IMiD analogue)
# 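Further: pooled lentiviral library of zinc finger degron-EGFP fusions in mCherry-positive Jurkat cells, FACS-sorted after compound exposure, with degron abundance counted by next-generation sequencing.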
Sequence,log2 fold change of degron read counts [1],log2 fold change of degron read counts [2],log2 fold change of degron read counts [3],log2 fold change of degron read counts (compound: thalidomide)
"FECDVCGAHFTQKGNLLRHIKL [46F_47E_49D_50V_52G_53A_54H_55F_67L_, Q9UKT9]",-2.74,-4.09,-1.55,-1.76
"FECPQCGAPFTQKGNLLRHIKL [46F_47E_49P_50Q_52G_53A_54P_55F_67L_, Q9UKT9]",-2.11,-2.37,-1.67,-1.19
"FMCNQCGAKFTQKGNLLRHIKL [46F_47M_49N_50Q_52G_53A_54K_55F_67L_, Q9UKT9]",-2.87,-2.47,-2.42,-2.11
"LECEICGFGCTQKGNLLRHIKL [46L_47E_49E_50I_52G_53F_54G_55C_67L_, Q9UKT9]",-0.956,-2.31,-1.15,-0.202
"FMCDVCGAQFTQKGNLLRHIKL [46F_47M_49D_50V_52G_53A_54Q_55F_67L_, Q9UKT9]",-1.67,-1.16,1.5,-0.932
"FHCNICGACFTQKGNLLRHIKL [46F_47H_49N_50I_52G_53A_54C_55F_67L_, Q9UKT9]",1.16,1.39,0.659,-0.53
"FGCNQCGHWFTQKGNLLRHIKL [46F_47G_49N_50Q_52G_53H_54W_55F_67L_, Q9UKT9]",-0.98,-1.42,-1.2,-0.959
"FNCPQCGAGFTQKGNLLRHIKL [46F_47N_49P_50Q_52G_53A_54G_55F_67L_, Q9UKT9]",-0.184,-2.36,-1.35,-2.07
"FECEICGACFTQKGNLLRHIKL [46F_47E_49E_50I_52G_53A_54C_55F_67L_, Q9UKT9]",0.505,-1.14,1.9,2.35
"FGCEICGACFTQKGNLLRHIKL [46F_47G_49E_50I_52G_53A_54C_55F_67L_, Q9UKT9]",3.4,2.93,2.06,1.14
"FVCEICGACFTQKGNLLRHIKL [46F_47V_49E_50I_52G_53A_54C_55F_67L_, Q9UKT9]",0.542,1.78,2.28,2.75
"FQCEICGACFTQKGNLLRHIKL [46F_47Q_49E_50I_52G_53A_54C_55F_67L_, Q9UKT9]",1.23,3.08,2.71,3.48
"FTCEICGACFTQKGNLLRHIKL [46F_47T_49E_50I_52G_53A_54C_55F_67L_, Q9UKT9]",1.77,2.36,2.49,2.86
"FSCEICGACFTQKGNLLRHIKL [46F_47S_49E_50I_52G_53A_54C_55F_67L_, Q9UKT9]",3.31,2.47,2.56,1.4
"FMCEICGACFTQKGNLLRHIKL [46F_47M_49E_50I_52G_53A_54C_55F_67L_, Q9UKT9]",0.319,0.12,2.53,1.09
"FKCEICGACFTQKGNLLRHIKL [46F_47K_49E_50I_52G_53A_54C_55F_67L_, Q9UKT9]",-0.172,-3.02,-3.63,-0.785
"FCCEICGACFTQKGNLLRHIKL [46F_47C_49E_50I_52G_53A_54C_55F_67L_, Q9UKT9]",2.78,2.06,2.71,2.24
"FYCEICGACFTQKGNLLRHIKL [46F_47Y_49E_50I_52G_53A_54C_55F_67L_, Q9UKT9]",3.73,3.6,2.92,1.43
"FRCEICGACFTQKGNLLRHIKL [46F_47R_49E_50I_52G_53A_54C_55F_67L_, Q9UKT9]",0.0911,-0.251,1.83,1.53
"FDCEICGACFTQKGNLLRHIKL [46F_47D_49E_50I_52G_53A_54C_55F_67L_, Q9UKT9]",1.52,-0.309,0.629,0.633
